Calls of active or inactive are those of the source. The calls were made as follows: active = hit-call score of the fitted dose curve at least 0.9, where 1 is the maximum; inactive = score below 0.9.
Each compound was assayed against Paired box protein Pax-6 (Homo sapiens) (UniProt P26367) (assay: ATG_Pax6_CIS: Attagene CIS-FACTORIAL HepG2 Assay for human Paired Box 6 (PAX6) (AID 2282956)). Settings: HepG2 CIS-FACTORIAL PAX6 reporter transcription, RNA readout; actives raise or lower the signal.
Method: ATG_CIS is a cell-based, multiplexed-readout assay that uses HepG2, a human liver cell line, with measurements taken at 24 hours after chemical dosing in a 24-well plate.ATG_Pax6_CIS is one of 52 assay component(s) measured or calculated from the ATG_CIS assay. It is designed to make measurements of mRNA induction, a form of inducible reporter, as detected with fluorescence intensity signals by Reverse transcription polymerase chain reaction (RT-PCR) and Capillary electrophoresis technology.Data from the assay component ATG_Pax6_CIS was analyzed into 1 assay endpoint. This assay endpoint, ATG_Pax6_CIS, was analyzed with bidirectional fitting relative to DMSO as the negative control and baseline of activity. Using a type of inducible reporter, measures of mRNA for gain or loss-of-signal activity can be used to understand the reporter gene at the transcription factor-level as they relate to the gene PAX6. Furthermore, this assay endpoint can be referred to as a primary readout, because this assay has produced multiple assay endpoints where this one serves a reporter gene function. To generalize the intended target to other relatable targets, this assay endpoint is annotated to the dna binding intended target family, where the subfamily is paired box protein.
Human liver HepG2 cells are transiently transfected with multiple reporter transcription units (MRTUs) in 6-well plates using FuGene 6 reagent (Roche; 3 ml FuGene/1 mg DNA). The MRTU constructs are regulated by a cis-regulating element (promoter). […] A major difference between the CIS and TRANS system is that in CIS activities of endogenous TFs are measured, whereas the TRANS assay evaluates changes in activities of exogenous, chimeric NR-Gal4 proteins. […] At the end of 24 hour incubation, total RNA was isolated using TriZol reagent (Invitrogen). The isolated RNA is then reverse-transcribed using oligo(dT) primer and Mo-MLV reverse transcriptase (Invitrogen) with DNAse I (Ambion) treatment for 30 min. The one-tenth of the produced cDNA was amplified by PCR using Taq DNA polymerase (Invitrogen) and two reporter sequence-specific primers. The PCR products were fluorescently labeled by primer extension with 6-arboxyfluorescein (6-FAM) 5'-labeled reporter sequence-specific primer (2 min at 95 C, 20 s at 68 C and 10 min at 72 C) and these products were digested with 5U of HpaI (New England Biolabs) for 2h at 37 C. The fragments were purified using Qiaquick PCR columns (Qiagen), analyzed on an ABI 3130xL genetic analyzer (Applied Biosystems) with peak positions identified by using a set of X-rhodamine (ROX)-labeled MapMarker1000 molecular weight standards (BioVentures). The raw capillary electrophoresis data was processed using Attagraph software (Attagene).

Paired box protein Pax-6 (Homo sapiens), sequence (P26367 whole entry, looked up): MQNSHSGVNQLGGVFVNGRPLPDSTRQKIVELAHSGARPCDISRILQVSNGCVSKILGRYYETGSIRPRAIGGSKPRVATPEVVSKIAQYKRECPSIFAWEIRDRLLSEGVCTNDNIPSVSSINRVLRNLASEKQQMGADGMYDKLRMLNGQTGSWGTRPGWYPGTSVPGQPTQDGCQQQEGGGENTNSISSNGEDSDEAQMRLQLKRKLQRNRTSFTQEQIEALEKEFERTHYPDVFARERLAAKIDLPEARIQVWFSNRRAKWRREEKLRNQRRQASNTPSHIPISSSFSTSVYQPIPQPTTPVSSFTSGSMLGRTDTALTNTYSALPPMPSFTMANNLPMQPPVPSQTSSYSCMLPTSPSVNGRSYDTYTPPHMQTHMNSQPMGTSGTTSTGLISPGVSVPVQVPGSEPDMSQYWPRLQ

Structure (SMILES)	outcome	AC50
Nc1ccc2cc3ccccc3cc2c1	inactive	–
COC(F)(F)C(F)(C(F)(F)F)C(F)(F)F	inactive	–
CCCCCCCCCCCCCOP(=O)(O)O	inactive	–
CC=CC(=O)N(CC)c1ccccc1C	inactive	–
CC(=O)[C@H]1[C@H](C#N)C[C@H]2[C@@H]3CC=C4C[C@@H](O)CC[C@]4(C)[C@H]3CC[C@@]21C	inactive	–
CC(C)(Oc1ccc(C2CC2(Cl)Cl)cc1)C(=O)O (stereo not given)	inactive	–
OC1CCCCCCCCCCC1	inactive	–
CCCCCCCC/C=C\CCCCCCCC(=O)OCCO	inactive	–
CC1(C)O[C@@H]2C[C@H]3[C@@H]4C[C@H](F)C5=CC(=O)CC[C@]5(C)[C@H]4[C@@H](O)C[C@]3(C)[C@]2(C(=O)CO)O1	inactive	–
CCOC(=O)[C@H](C)O	inactive	–
CC(C)(C)c1ccc(-c2ccc(C(C)(C)C)cc2)cc1	inactive	–
O=C1C=CC(=O)O1	inactive	–
Cc1ccc([N+](=O)[O-])cc1S(=O)(=O)O	inactive	–
OC1OCCOC1O (stereo not given)	inactive	–
OC1CCCC1	inactive	–
CCC(C)(C)C1CCCCC1OC(C)=O (stereo not given)	inactive	–
O=C(O)c1cc2ccccc2nc1C(=O)O	inactive	–
O=Nc1ccc(O)cc1	inactive	–
O=C(c1ccc(O)cc1)c1ccc(O)cc1O	inactive	–
O=[N+]([O-])c1ccc(CO)cc1	inactive	–

Structure (SMILES)	outcome	AC50
Cc1cccc(OCCOc2cccc(C)c2)c1	inactive	–
OCCNCc1ccccc1	inactive	–
CCCCCCOC(=O)C(C)CC (stereo not given)	inactive	–
CCOc1ccc(N)c([N+](=O)[O-])c1	inactive	–
C=COCCCC	inactive	–
CN(C)c1ccc(C(=N)c2ccc(N(C)C)cc2)cc1	–	3.16 µM (active)
Nc1cccc(C(F)(F)F)c1	inactive	–
C=CC(=O)NC(C)(C)CS(=O)(=O)O	inactive	–
C[Si](C)O[Si](C)(C)O[Si](C)(C)O[Si](C)C	inactive	–
O=S(=O)(O)CC(O)CCl (stereo not given)	inactive	–
CN1C(=O)N(C)C(O)C1O (stereo not given)	inactive	–
COc1cc(C)ccc1C(C)C	inactive	–
Cc1cc(=O)n(-c2ccccc2)n1C	inactive	–
O=C1c2ccccc2C(=O)C1c1nc2ccccc2c(Br)c1O	inactive	–
Cc1c(C)c([N+](=O)[O-])c(C(C)(C)C)c([N+](=O)[O-])c1C	inactive	–
O=C(Nc1ccccc1)c1ccccc1O	inactive	–
CCOC(=O)NNc1nncc2ccccc12	inactive	–
c1cc(N(CC2CO2)CC2CO2)ccc1OCC1CO1 (stereo not given)	–	46.4 µM (active)
O=C(O)c1ccccc1Nc1cccc(C(F)(F)F)c1	inactive	–
CC(=O)OCC(=O)[C@@]12N=C(C)O[C@@H]1C[C@H]1[C@@H]3CCC4=CC(=O)C=C[C@]4(C)[C@H]3[C@@H](O)C[C@@]12C	inactive	–
